Reference: PMC5540273 (PLoS ONE, 2017)

Columns and labels:
Settings in all cases: concentration: 1 μM, replicates: in singlicate; n = 1
CAMK1 = tested on: CAMK1
CAMK2A = tested on: CAMK2A
CAMK2B = tested on: CAMK2B
CAMK2D = tested on: CAMK2D
CAMK2G = tested on: CAMK2G
CAMK4 = tested on: CAMK4
CAMKK1 = tested on: CAMKK1
CAMKK2 = tested on: CAMKK2
CASK = tested on: CASK
CDC2L1 = tested on: T1, CDC2L1
T1 construct: gene CDK11B
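Further: KINOMEscan kinase panel screen.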

| Structure (SMILES) | %Inh (CAMK1) [%] | %Inh (CAMK2A) [%] | %Inh (CAMK2B) [%] | %Inh (CAMK2D) [%] | %Inh (CAMK2G) [%] | %Inh (CAMK4) [%] | %Inh (CAMKK1) [%] | %Inh (CAMKK2) [%] | %Inh (CASK) [%] | %Inh (CDC2L1) [%] |
| --- | --- | --- | --- | --- | --- | --- | --- | --- | --- | --- |
| COc1cccc(-c2ccc3c(NC(=O)C4CC4)n[nH]c3n2)c1 [SB-710903] | 0 | 100 | 100 | 8 | 9 | 0 | 6 | 7 | 23 | 0 |
| CC(C)c1nc(-c2cccc(NS(=O)(=O)c3c(F)cccc3F)c2F)c(-c2ccnc(Nc3ccc(N4CCOCC4)nc3)n2)s1 [GSK2008607] | 81 | 0 | 0 | 3 | 29 | 65 | 55 | 15 | 0 | 12 |
| c1ccc(-c2n[nH]cc2Nc2ccnc3ccccc23)nc1 [GW694077] | 20 | 21 | 17 | 19 | 23 | 0 | 13 | 28 | 33 | 0 |
| O=C(O)C(F)(F)F.O=C(O)C(F)(F)F.O=c1[nH]ccc2nc(N[C@@H]3CCCNC3)nc(Nc3ccc(S(=O)(=O)N4CCOCC4)cc3)c12 [GSK2177277] | 88 | 100 | 99.9 | 54 | 54 | 95.6 | 94.2 | 57 | 2 | 0 |
| O=C(Nc1ccccc1F)NC1CCN(c2ccnc(Nc3ccc(F)cc3)n2)CC1 [GSK1379800] | 0 | 0 | 0 | 3 | 15 | 0 | 0 | 3 | 0 | 0 |
| Nc1ncc(-c2cccnc2)c2scc(-c3ccc4c(c3)CCN4C(=O)Cc3ccccc3)c12 [GSK683281] | 22 | 0 | 0 | 19 | 37 | 1 | 34 | 26 | 26 | 0 |
| O=c1[nH]cc(-c2ccc(N3CCOCC3)cc2)c2sc(-c3cn[nH]c3)cc12 [GSK2276055] | 31 | 2 | 2 | 18 | 25 | 0 | 29 | 22 | 15 | 4 |
| O=C(NC1CCN(c2ccnc(Nc3ccc(F)cc3)n2)C1)c1cc2ccccc2s1 (stereo not drawn) [GSK1379716] | 26 | 0 | 0 | 7 | 23 | 13 | 10 | 17 | 22 | 0 |
| COc1cccc(C(=O)Nc2cccc(Oc3ccc4nc(NC(=O)C5CC5)cn4n3)c2)c1 | 16 | 11 | 18 | 15 | 0 | 8 | 6 | 0 | 3 | 0 |
